88 molecules from PubChem BioAssay AID652126 (The Scripps Research Institute Molecular Screening Center, 2013) can be followed below.

Out of some 370,000 compounds screened, about 3,700 (1%) were called active. The sample as a whole holds a higher share of actives than the screen did. A number with no mark means an inactive call.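 Rule for the calls: active = activation above the mean over all tested compounds plus 3 SD (cut at about 0.9% in these data); inactive = the rest.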

This assay relates to Nuclear hormone receptor DAF-12 (Strongyloides stercoralis). The experiment in a line: S. stercoralis DAF-12 nuclear receptor activators, primary screen, cell-based, luminescence, HEK293, GRIP1 co-expression, lit1-tk-luc (AID 652126).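 Note: 0% = DMSO-only wells and 100% = 3 µM delta7-dafachronic acid wells.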 As to conditions: HEK293 ssDAF-12/GRIP1 lit1-tk-luc reporter, at 6.8 µM, active compounds read high, % of 3 µM dafachronic acid response.
Consider `Nn1c(SCC(=O)Nc2cccc3ccccc23)nnc1-c1cc(-c2ccc(F)cc2)n[nH]1`, for which the activation was -1.45%.

For the molecule `CN(Cc1ccc(F)cc1)C(=O)COc1ccc2ccccc2c1`, the activation is -0.45%.

For `O=C(Nc1ccccc1F)c1ccc2c(c1)OCO2`, the activation is 1.22% (active).

Turning to `N#C/C(=C/c1ccc(Cl)cc1)NC(=O)c1ccccc1`, the activation was -1.06%.

`CCCCCCN1CCS(=O)(=O)N(Cc2ccc(C(F)(F)F)cc2)C(C(=O)OC)C1` (stereo not drawn): the activation was -0.61%.

For `O=C(NC1CCCCN(Cc2cccc(C(F)(F)F)c2)C1=O)c1ccccc1I` (stereo not drawn), the activation is -1.74%.

As for `COc1ccc(S[C@]2(C(=O)N(C)C)CC(=O)N(c3ccc(OC)cc3)[C@@H]2c2ccc(OC)cc2)cc1`, the activation was -1.42%.

As for `O=C(Cn1c(-c2ccc(Cl)cc2)noc1=O)N1CCN(c2ccccc2F)CC1`, the activation is -0.84%.

As for `CCOC(=O)c1nn(-c2cccc(C)c2)cc1C(=O)c1ccccc1`, the activation is -0.86%.

For `C=CCNc1nc(Nc2ccc(Cl)cc2)nc(OC)n1`, the activation was -0.26%.

`CN(C)CCNC(=O)c1ccc(Cl)c2cc3ccccc3nc12`: the activation was 2.74% (active).

As for `O=C(O)CC(Cc1ccccc1)C(=O)Nc1ccc([N+](=O)[O-])cc1` (stereo not drawn), the activation was -1.24%.

As to `C=CCN1[C@H](CC(C)C)COc2cccc(N3CCCC3)c2S1(=O)=O`, the activation is -1.93%.

Turning to `NC(=O)Nc1ccccc1C(=O)NCCc1ccccc1`, the activation was 1.06% (active).

Take `CCOC(=O)c1cc2n(c1N)-c1ccccc1C2=O`: the activation was 1.03% (active).

Turning to `CC(C)(C)OC(=O)NCc1cc(F)ccc1/C=C/S(=O)(=O)NCCc1ccccc1`, the activation was -1.87%.

As to `COc1ccc(C)cc1S(=O)(=O)NC1CCCCC1`, the activation was -0.84%.

Turning to `COc1ccccc1C(=O)N/C(=C/c1ccco1)C(=O)Nc1ccc(C(=O)O)cc1`, the activation is 1.14% (active).

On to `Oc1cccc2ccc(/C=C/c3ccc(Br)s3)nc12`, for which the activation is 1.49% (active).

Take `COC(=O)[C@]12C[C@H](CC(=O)NCCc3ccccc3OC)C(=O)N(Cc3ccco3)C1=C[C@H](C(C)C)O[C@@H]2C1CC1`: the activation is -1.3%.

As to `CC(C)(C)C1CCC(=NNC(=O)c2ccc(Br)o2)CC1` (stereo not drawn), the activation was -0.04%.

`COC(=O)C[C@@H]1CC[C@@H]2[C@@H](COc3ccc(NC(=O)Nc4ccc(F)c(F)c4)cc3C(=O)N2C)O1`: the activation was -1.37%.

In the case of `COc1ccccc1-c1nnc(NC(=O)c2cccc(N3C(=O)CCC3=O)c2)o1`, the activation was 1.57% (active).

As to `CCOC(=O)[C@]12CCCCC/C=C\1N(Cc1ccc(OC)cc1)C(=O)[C@H]2CC(=O)NCCCN1CCCC1=O`, the activation is -0.74%.

Take `Cc1ccc(Cn2cc(CN3[C@@H](CC(C)C)COc4ccc(Cl)cc4S3(=O)=O)nn2)cc1`: the activation was -1.11%.

Turning to `COc1ccc(N2CCN(CCNS(=O)(=O)c3ccc([N+](=O)[O-])cc3)CC2)cc1`, the activation is -1.33%.

In the case of `Cc1c(C)c(C)c(S(=O)(=O)NCCc2ccccn2)c(C)c1C`, the activation was 0.14%.

Turning to `COc1ccc(C(=O)OCCN2CCN(C3CN(Cc4cn(Cc5ccccc5F)nn4)S(=O)(=O)C3)CC2)cc1OC` (stereo not drawn), the activation was -1.83%.

Regarding `COc1ccc([C@H]2CC(=O)C=C(c3ccc(C)cc3)C2)cc1`, the activation was -0.86%.

Turning to `O=C(CSc1nc2ccccc2nc1N1CCCCC1)N1CCN(S(=O)(=O)c2cccc([N+](=O)[O-])c2)CC1`, the activation was -0.71%.

With `N#CCCN(C(=O)COC(=O)C1CCN(c2ccc(C(F)(F)F)cn2)CC1)c1ccc(F)cc1`, the activation was -1.01%.

As to `COC(=O)c1sccc1NC(=O)c1ccc(Cl)cc1`, the activation was 0.94% (active).

`C=CCn1c(=O)c(C(=O)Nc2ncccc2O)c(O)c2ccccc21`: the activation was -0.42%.

Consider `CC1(C)N=C(N)NC(Nc2ccc(Cl)cc2)=N1`, for which the activation is -1.4%.

On to `Cc1cc(C)nc(NC(=S)N2CCN(c3ccc(C(F)(F)F)cn3)CC2)c1`, for which the activation was -1.63%.

As to `N#Cc1ccc(OC[C@@H](O)CN2CCC(C(O)(c3ccccc3)c3ccccc3)CC2)c(F)c1`, the activation is -1.58%.

As to `COc1ccc(-c2cc(-c3nnc(SCC(=O)Nc4cccc5ccccc45)n3N)[nH]n2)cc1`, the activation is -1.73%.

As for `COC(=O)c1cc(S(=O)(=O)N2CCN(c3ccccc3C)CC2)cn1C`, the activation was -1.46%.

For the molecule `COc1ccc2c(C(C)c3ccc(N)cc3)cn(C)c2c1` (stereo not drawn), the activation was -0.41%.

For `O=S1(=O)CC(N2CCN(CCO)CC2)CN1Cc1cn(Cc2ccc(Cl)cc2)nn1` (stereo not drawn), the activation was -0.54%.

As for `CCOC(=O)c1c(CC(C)C)csc1/N=C/C1=C(O)CCCC1=O`, the activation is -1.42%.

On to `COc1ccc(-n2c(SCC(=O)Nc3ccc4c(c3)OCCO4)nnc2-c2ccc(Cl)cc2)cc1`, for which the activation is -1.63%.

For `O=C(c1c[nH]c2ccccc12)N1CCC(Oc2cccnc2)CC1`, the activation is -1.03%.

For `CCN(CC)C(=O)CC[C@H]1CC[C@]2(CCCN(Cc3ccc(Cl)cc3)C2)O1`, the activation was -0.21%.

Consider `COc1ccc(C2CC(=O)n3c(nc4ccccc43)S2)cc1OC` (stereo not drawn), for which the activation is -1.19%.

Consider `C[C@@H]1CN([C@@H](C)CO)C(=O)c2cccc(NC(=O)Nc3cccc4ccccc34)c2O[C@H]1CN(C)S(=O)(=O)c1ccccc1F`, for which the activation was -2.39%.

On to `O=C(NC1=NCCS1)c1ccc(Cl)s1`, for which the activation was -1.02%.

`Cc1ccc(NC(=O)c2ccc(Cl)nc2)cc1S(=O)(=O)N1CCOCC1`: the activation was -1.53%.

For `COc1ccc(C(=O)CSc2nnc(-c3cnccn3)n2-c2ccc(C)cc2)cc1`, the activation is -1.18%.

With `CC(C)C(=O)Nc1c(C(=O)c2ccc(F)cc2)oc2ccccc12`, the activation was -0.79%.

For `Cc1nn(-c2ccccc2)c2c1C(c1cccc([N+](=O)[O-])c1)N(c1ccccc1)C(=O)N2` (stereo not drawn), the activation is -2.08%.

In the case of `N#CC(=C1SC=CS1)c1nc(-c2ccccc2)cs1`, the activation is 0.19%.

`COC(=O)C[C@@H]1CC[C@@H]2[C@H](COc3ccc(NC(=O)c4cccc(F)c4)cc3C(=O)N2C)O1`: the activation is -1.32%.

For `C=CCn1c(SCC(=O)Nc2ccc(NC(C)=O)cc2)nc2sc(C)c(C)c2c1=O`, the activation was -1.09%.

Turning to `O=C(NCCCNC(=O)c1ccccc1Cl)c1cnccn1`, the activation was -0.77%.

Regarding `Cc1ccc(-c2nnc(-n3nnc4ccccc43)c3ccccc23)cc1`, the activation is -1.26%.

Turning to `CCOC(=O)c1c(NC(=S)Nc2ccccc2)sc2c1CCN(C)C2`, the activation was -1.34%.

Consider `C[C@@H]1COc2cccc(N3CCCC3)c2S(=O)(=O)N1C`, for which the activation is -1.35%.

Take `CCOC(=O)CSc1nc(C)cc2c1C(=O)OC2`: the activation was 1.04% (active).

On to `O=C(CSc1nc2sc3c(c2c(=O)n1-c1ccccc1)CCCC3)NN=Cc1ccc(OCc2ccccc2)cc1`, for which the activation was -0.96%.

Consider `NS(=O)(=O)c1ccc2nc(NC(=O)CS(=O)(=O)c3ccc(F)cc3)sc2c1`, for which the activation is 1.3% (active).

As to `CCCCNc1cccc2c1S(=O)(=O)N[C@@H](C)CO2`, the activation was -0.23%.

In the case of `O=C(O)c1ccc(N/N=C/c2cn(-c3ccccc3)nc2-c2cccs2)cc1`, the activation was 1.45% (active).

As for `COc1ccc(CSc2nnc(SCC(=O)Nc3ccccc3C(F)(F)F)s2)cc1`, the activation is -1.22%.

`COc1ccc(Cn2cc(CN3[C@@H](CC(C)C)COc4cc(Br)ccc4S3(=O)=O)nn2)cc1`: the activation was -0.66%.

Turning to `CCOc1ccc(N(CC(=O)Nc2c(C)n(C)n(-c3ccccc3)c2=O)S(=O)(=O)c2ccc(Cl)s2)cc1`, the activation was -0.93%.

As to `Nc1ccccc1/C=N\N=C/c1ccccc1N`, the activation was 1.95% (active).

With `COc1ccc(CCNC(=O)CSc2nc3c([nH]2)c(=O)n(C)c(=O)n3C)cc1`, the activation is -1.12%.

Turning to `CC(C)Cc1cc(C(=O)NCCc2ccccc2)no1`, the activation is 1.34% (active).

Consider `Cc1ccc(C(=O)N/N=C/c2sc(=O)n(Cc3cccc(C(=O)O)c3)c2Cl)cc1`, for which the activation is 0.05%.

As for `C=CCN1C(=O)[C@@H](CC(=O)N2CCN(C(=O)OCC)CC2)[C@]2(C(=O)OCC)CCCCC/C=C/12`, the activation is -1.02%.

Regarding `CCOC(=O)[C@]12CCCC=C1N(Cc1ccc(OC)cc1)C(=O)[C@@H]2CC(=O)N1CCOCC1`, the activation was -0.73%.

As for `O=C(CSc1nc2c(c(=O)[nH]1)CCCC2)N1CCCCC1`, the activation is -1.67%.

As for `CCc1ccc2oc(-c3ccc(N)cc3)nc2c1`, the activation is 1.77% (active).

With `CCn1c(SCC(=O)Nc2nccs2)nnc1-c1ccco1`, the activation is -1.06%.

Regarding `O=C(NC(=O)c1ccccc1)Nc1ccccc1O`, the activation was 2.39% (active).

With `Cc1ccc(S(=O)(=O)Nc2nc3ccccc3nc2N2CCc3ccccc3C2)cc1`, the activation is 1.37% (active).

With `COc1ccccc1OCc1nnc(SCC(N)=O)n1-c1ccccc1`, the activation was -1.54%.

Turning to `CCCCn1c(SCC(=O)NCC2CCCO2)nc2ccc(N3CCOCC3)cc2c1=O` (stereo not drawn), the activation was -1.75%.

For `COc1cccc(/C=C2\CC3(OC(C)=O)CCCN2C3)c1` (stereo not drawn), the activation is -1.47%.

As to `CC(C)CNc1cccc2c1S(=O)(=O)N(Cc1cn(Cc3ccc(Cl)cc3)nn1)Cc1ccccc1O2`, the activation is -1.25%.

Regarding `COc1ccnc(NC(=S)N2CCN(c3ncc(C(F)(F)F)cc3Cl)CC2)c1`, the activation is -1.56%.

On to `COC(=O)[C@H](C(C)C)N(CCCc1cn(Cc2ccccc2)nn1)S(=O)(=O)c1ccc(F)cc1Br`, for which the activation is -2.17%.

For `Cc1ccc(S(=O)(=O)/N=C2\C=C(NS(=O)(=O)c3ccc(C)cc3)C(=O)c3ccccc32)cc1`, the activation is -0.8%.

Consider `Cc1cc(NS(=O)(=O)c2ccc(NC(=O)CSc3nnc(SCc4ccc(F)cc4)s3)cc2)nc(C)n1`, for which the activation was -1.33%.

As to `COc1cccc(C(=O)NNS(=O)(=O)c2ccc(F)cc2)c1`, the activation was -1.09%.

On to `Cc1cc(N)n2nc(-c3ccc(C(C)(C)C)cc3)cc2n1`, for which the activation is 2.97% (active).

In the case of `COc1ccccc1CCNC(=O)C1CCN(c2nc(C)cc(C)n2)CC1`, the activation is -1.36%.
